Screens from PubChem.
This is a sample that favours compounds with a hit; in the whole collection about 9% have one here.
ALOX12 inh: ALOX12 (human) lipoxygenase inhibition; purified 12hLO, xylenol orange hydroperoxide absorbance; Potency, µM (doses to about 108 µM), inactives show at the highest dose activity change, negative = inhibition, most hits filed as inhibitors; hit rate 1.1% among 580,000; note: % is set by controls: 0 for no effect and ±100 for the full control effect
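Purified human 12hLO at 150 nM in 25 mM Hepes, 0.01% Triton X-100, pH 7.0, preincubated 15 min at room temperature with compound. Reaction started with 40 uM arachidonic acid, 30 min at room temperature. Hydroperoxide measured by Fe-xylenol orange, 573/405 nm absorbance ratio.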
HP1b binding inh: blocks HP1-beta chromodomain binding to methylated histone tails; hit rate 0.56% among 390,000; AlphaScreen HP1-beta / biotin-H3K9me3 peptide binding; Potency, µM (doses to about 114 µM), for inactives: at the highest dose activity change, negative = inhibition, usual class: inhibitors; P83916; note: nearly all actives have a fitted effect of over 70% in size
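HP1-beta protein (50 nM final) preincubated 30 min at room temperature with biotinylated H3(1-18)K9me3 peptide (50 nM) in PBS pH 7.4, 0.01% Tween-20, then compound added for 30 min. AlphaScreen streptavidin donor/nickel chelate acceptor beads (10 ug/mL final), 30 min dark, luminescence read.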
JMJD2A Tudor: JMJD2A Tudor domain (human) inhibition. O75164. AlphaScreen JMJD2A-Tudor / H3K4me3 peptide binding. Potency, µM (highest dose often 114 µM), without a hit: at the top dose activity change, negative = inhibition, usual class: inhibitors. hit rate 4.4% among 390,000. AID 504339; note: % is set by controls: 0 for no effect and ±100 for the full control effect; nearly all actives have a fitted effect of over 50% in size
G9a inh: blocks human histone lysine methyltransferase G9a; Q96KQ7; G9a H3K9 monomethylation, AlphaScreen, 2 h; Potency, µM (doses to about 102 µM), without a hit: top-dose activity, negative = inhibition, actives largely listed as inhibitors; hit rate 8.8% among 350,000; AID 504332; note: % is set by controls: 0 for no effect and ±100 for the full control effect; nearly all actives have a fitted effect of over 75% in size
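Using a bead-based AlphaScreen, monomethylated H3K9 product from 2 h room-temperature reactions (G9a 20 nM, peptide 500 nM, SAM 20 uM) was detected with 0.5 ug/mL rabbit anti-H3K9me1 antibody.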
BAZ2B block: BAZ2B (human) inhibition; AlphaScreen BAZ2B-H3K14Ac peptide displacement; Potency, µM (top dose mostly 114 µM), without a hit: at the highest dose activity change, negative = inhibition, usual class: inhibitors; hit rate 4.4% among 360,000; AID 504333; note: % is set by controls: 0 for no effect and ±100 for the full control effect; nearly all actives have a fitted effect of over 60% in size
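Multi-concentration screen (max 110 uM) measuring displacement of acetylated histone H3 peptide from BAZ2B by AlphaScreen, using 50 nM protein, 50 nM peptide and 10 ug/mL streptavidin donor plus Ni-chelate acceptor beads.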
PLK1 PBD inh: inhibitors of human PLK1 polo-box domain binding; P53350; AID 720504; Plk1 PBD binding of FITC phosphopeptide, fluorescence polarization; hit rate 2.8% among 360,000; Potency, µM, inactives show max response, negative = inhibition, most hits filed as inhibitors; note: series mostly up to about 57 µM; % is set by controls: 0 for no effect and ±100 for the full control effect; nearly all actives have a fitted effect of over 65% in size
Numbers without * were called inactive; ? = inconclusive; / = no result shown; ! = a repeat was not active; [ ] = another dose, or the depositor's remark. Calls come from the whole dose curve; as a rule, active = well fitted curve in the direction sought with a large enough effect; inconclusive = small, poorly fitted or top-dose-only effect, or another doubt; inactive = no such curve, though single readings can be large; an effect the other way counts as inactive or inconclusive. Potency is the fitted concentration of half-maximal effect.

SMILES	ALOX12 inh	HP1b binding inh	JMJD2A Tudor	G9a inh	BAZ2B block	PLK1 PBD inh
O=c1[nH]c(=O)n(-c2ccccc2)c(O)c1/C=C1/C(c2ccccc2)=Nc2ccccc21	?	-10%	?	?	?	11µM*
Cc1ccc(N)cc1Cl	25%	35%	-13%	/	/	-1%
CN1C(=O)N(C)C(=O)C2(Cc3ccccc3N3CCCC32)C1=O (stereo unspecified)	?	27%	-20%	11%[12.7 µM]	-6%	-17%
COc1ccc2[nH]cc(CCN=C(N)N)c2c1	-26%	32%	-7%	?	?	-6%
Cc1cc(C)cc(N2C(=O)NC(=O)/C(=C\c3cccn3-c3ccccc3)C2=O)c1	-22%	18%	-15%	?	-19%	2.1µM*
COc1ccc(-n2nnnc2C(CCSC)N2CCC(n3c(=O)[nH]c4ccccc43)CC2)cc1 (stereo unspecified)	-12%	/	/	/	/	-6%
O=c1[nH]c(=S)[nH]c(O)c1/C=N/N1CCOCC1	?	53%	6%	50µM*	0%	1%
CCC1C=CC=CC[C@H](C)[C@@H](O)[C@](C)(O)C(=O)[C@@H](C)[C@H](O)[C@@H](C)C(=O)[C@H](C)[C@@H](O)[C@H](C)C=CC(=O)OC2[C@@H](C)C(CC1)OC1(CC[C@@H](C)C(C[C@H](C)O)O1)[C@@H]2C (stereo partly specified)	/	/	/	-21%[12.7 µM]	-25%	/
CCOC(=O)[C@@]1(C#N)[C@@H]2C=CC(C(N)=O)=CN2[C@@H](C(N)=O)[C@@H]1c1cccc(Cl)c1	-33%	-19%	-15%[11.4 µM]	5%[12.7 µM]	-11%	27µM*
c1cncc(CNCCc2ccc3c(c2)OCO3)c1	?	46%	0%	/	-13%	-2%
O=C1CC(=O)N(c2ccc(Cl)cc2Cl)C(=O)N1	?	2%	-26%	45µM*	-1%	-4%
Cc1cc(-n2c(/C=C/c3cccs3)nc3ccccc3c2=O)ccc1Br	-1%	8%	?	-31%[59 µM]	?	/
COc1ccc(C(=O)Nc2ccc(Cl)cc2C(=O)c2ccccc2)c(OC)c1	-23%	23%	-7%	-9%[59 µM]	-5%	/
CN1C(=O)C(=Cc2ccc(OCC(=O)Nc3ccccc3)cc2)C(=O)N(C)C1=O	/	30%	-8%	/	-7%	7.5µM*
CCN1CCN(C(=O)COc2ccc(S(=O)(=O)N3CCOCC3)cc2C)CC1	-3%	20%	-5%	-8%	-7%	0%
O=C1CC(=O)N(c2ccccc2F)C(=O)N1	-15%	26%	-8%	?	-3%	?
Cc1ccc(-n2c(O)c(C=Nc3ccc(S(N)(=O)=O)cc3)c(=O)[nH]c2=O)cc1	6%	45%	0%	-38%	-1%	0%
COc1ccc(OC)c(C2=NOC(C(=O)N3CCC4(CC3)OCCO4)C2)c1 (stereo unspecified)	-4%	-1%	25µM*	-2%[12.7 µM]	7%	-9%
COc1ccccc1OCC(=O)N1CCCC(N(C)Cc2ccccc2)C1 (stereo unspecified)	0%	45%	-12%	/	-5%	-8%
COc1ccc(OC)c(N2C(=O)NC(=O)C3(Cc4cc(C)ccc4N(C)C3)C2=O)c1 (stereo unspecified)	?	11%	-29%	8.9µM*	-3%	-9%
CN1CCN(c2nc3ccccc3o2)CC1	-15%	17%	-7%	/	-36%	-7%
CCC(=Nc1cccc(C(F)(F)F)c1)c1c(O)n(C)c(=O)n(C)c1=O	?	35%	7%	/	-15%	3%
Cc1ccc(N2CCN(CCc3ccccc3)CC2)cc1	?	-14%	?	?	50µM*	-1%
COc1cc(C(c2c(C)[nH]n(-c3ccccc3)c2=O)c2c(C)[nH]n(-c3ccccc3)c2=O)cc(OC)c1OC	?	-8%	?	15%[0.501 µM]	45µM*	2.1µM*
Cc1nn(C)c(C)c1S(=O)(=O)N1[C@H]2CC[C@@H]1c1cnc(-c3ccc(F)cc3)nc1C2	9%	/	/	/	/	/
SMILES	ALOX12 inh	HP1b binding inh	JMJD2A Tudor	G9a inh	BAZ2B block	PLK1 PBD inh
c1cnc2c(c1)ccc1ncccc12	0%	33%	-3%	7%[59 µM]	-4%	2%
COc1cc(OC)c(OC)cc1/C=C1/C(=O)NC(=O)N(Cc2ccccc2)C1=O	?	22%	-19%	50µM*	-18%	?
Cc1nc(-c2ccc(C(F)(F)F)cc2)cc([C@H]2CN3CC[C@H]2C[C@@H]3CNS(C)(=O)=O)n1	35%	/	/	/	/	/
CC(C)c1ccc(N2C(=O)NC(=O)/C(=C\c3cnc(-c4ccccc4)nc3)C2=O)cc1	?	?	-12%[11.4 µM]	?	-29%	21µM*
CC(C)(C)c1ccc(C(=O)NCCN2CCOCC2)cc1	0%	44%	-16%	/	/	-4%
O=C(N/N=C1/CN2CCC1CC2)c1cccc(O)c1	?	2%	45µM*	10µM*	?	-6%
COc1ccccc1N1CCN(Cc2ccccc2F)CC1	-20%	?	6.3µM*	-44%[2.33 µM]	45µM*	0%
CCC(C)NS(=O)(=O)c1ccc(OCC(=O)N2CCN(CC)CC2)cc1 (stereo unspecified)	-7%	7%	-10%	-35%[59 µM]	2%	-13%
CNC(=O)OCCc1n(C)cc[n+]1C	?	10%	-17%	14µM*	0%	-5%
COc1ccc(C(=O)N/N=C/C23CC[C@@H](O)CC2(O)CC[C@@H]2[C@@H]3CCC3(C)C(C4=CC(=O)OC4)CCC23O)cc1 (stereo partly specified)	5%	-4%	-35%	50µM*	-13%	-4%
CN1CCN(c2ncnc3nc[nH]c23)CC1	121%	51%	1%	-22%	-2%	1%
C/C(O)=C1\C(=O)[C@@H]2[C@H]3c4c[nH]c5cccc(c45)C[C@H]3C(C)(C)N2C1=O	?	/	/	25µM*!	/	/
CN(c1ccccc1N(C)S(=O)(=O)c1ccccc1)S(=O)(=O)c1ccccc1	0%	57%	-15%	/	/	-14%
O=C(Cc1coc(-c2ccccc2)n1)N1CCCC1CN1CCCC1 (stereo unspecified)	-4%	/	/	/	/	/
Cc1cccc(N2C(=O)NC(=O)/C(=C\c3ccc(N4CCOCC4)cc3)C2=O)c1	?	?	-5%	?	-13%	9.5µM*
COc1cccc(N2C(=O)NC(=O)/C(=C/c3ccc4c(c3)Cc3ccccc3-4)C2=O)c1	?	43%	56µM*	7.1µM*	45µM*	3.4µM*
O=c1[nH]c(O)c(/C=C2\C=Nc3ccc(OCc4ccccc4)cc32)c(=O)[nH]1	-15%	17%	?	-11%	?	24µM*
